Measurements taken from PubChem BioAssay AID1159580 (chemical genetic matrix, 2015).
The whole screen tested about 5,500 compounds, of which about 2,000 (36%) were called active. Not shown: some 18% with an inconclusive outcome. Cut-off read from the data, not from the text of the source: active = normalized growth mostly below about 0.91 (no sharp cut-off); inconclusive = no clear call, values can overlap the other calls; inactive = mostly above about 0.92. Some of the results follow.

Experiment: chemical genetic growth profiling, strain panel (AID 1159580);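 note: tested at 20 µM; growth read once vehicle control cultures reached saturation at 30 °C; 1 = growth at the plate median or of vehicle wells; lower values mean less growth of the strain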
Details: S. cerevisiae deletion strains, growth OD

Measured: normalized growth

CC(=O)OCCCCN1C(=O)c2ccccc2C1=O
inactive: locus YAL013W, strain DEP1, stronger effect = lower value 0.995 | locus YBR229C, strain ROT2, stronger effect = lower value 1 | locus YCL061C, strain MRC1, stronger effect = lower value 0.986 | locus YDL101C, strain DUN1, stronger effect = lower value 1.04 | locus YDL134C, strain PPH21, stronger effect = lower value 1 | locus YDR150W, strain NUM1, stronger effect = lower value 0.988 | locus YEL061C, strain CIN8, stronger effect = lower value 0.995 | locus YGR078C, strain PAC10, stronger effect = lower value 1.01 | locus YHR030C, strain SLT2, stronger effect = lower value 0.943 | locus YHR087W, strain rtc3, stronger effect = lower value 1.01 | locus YJL187C, strain SWE1, stronger effect = lower value 1 | locus YJR043C, strain POL32, stronger effect = lower value 0.997 | locus YJR075W, strain HOC1, stronger effect = lower value 0.977 | locus YKL190W, strain CNB1, stronger effect = lower value 0.999 | locus YLR039C, strain RIC1, stronger effect = lower value 1.02 | locus YLR058C, strain SHM2 (second series), stronger effect = lower value 0.994 | locus YLR085C, strain ARP6, stronger effect = lower value 0.967 | locus YLR262C, strain YPT6, stronger effect = lower value 1.02 | locus YML094W, strain GIM5, stronger effect = lower value 1.05 | locus YMR219W, strain ESC1, stronger effect = lower value 1 | locus YMR263W, strain SAP30, stronger effect = lower value 0.996 | locus YNL153C, strain GIM3, stronger effect = lower value 1.02 | locus YNL298W, strain CLA4 (second series), stronger effect = lower value 0.983 | locus YNL322C, strain KRE1, stronger effect = lower value 1 | locus YNR030W, strain Alg12, stronger effect = lower value 0.995 | locus YOL006C, strain TOP1, stronger effect = lower value 0.993 | locus YPL055C, strain LGE1, stronger effect = lower value 1 | locus YPL241C, strain CIN2, stronger effect = lower value 1.05 | locus YPR135W, strain CTF4, stronger effect = lower value 0.975
